Results taken from PubChem BioAssay.
Active and inactive are the calls of the source. Unless noted, no rule for the calls is given here.

Legend:
[1] = tested on: Wnt5a (protein binding on small-molecule microarray); test: small molecules binding Wnt5a protein – biophysical, small-molecule microarray, 635/667 nm fluorescence, primary screen (AID 1142); conditions: 635 nm fluorescence, higher = more signal;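 also: fluorescence read at 667 nm with signal to noise per printed feature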
[2] = ATP-based viability of Huh7 replicon cells – cell-based, CellTiter-Glo luminescence, basal, 48 h, cytotoxicity control for HCV replication inhibitor project, primary screen (AID 1143); conditions: higher = more signal, called active from +8 up or from −8 down;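 also: Huh7 hepatoma cells carrying a hepatitis C replication reporter with no stimulus; test concentration not given here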
[3] = Pseudomonas biofilm growth suppression – PAO1 strain, BacTiter-Glo luminescence, LB-PBS, primary screen (AID 1144); conditions: P. aeruginosa PAO1 biofilm, 12 h, higher = more signal
[4] = basal CRE-LacZ reporter activity in PC12 – cell-based, unstimulated, primary screen (AID 1145); conditions: no forskolin, luminescence, 4.5 h, higher = more signal, called active from +8 up or from −8 down
[5] = forskolin-driven CRE-LacZ activity in PC12 – cell-based, CRE-LacZ reporter, forskolin-stimulated, primary screen (AID 1146); conditions: luminescence, 4.5 h, higher = more signal, called active from +8 up or from −8 down;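 also: PC12 cells with 6xCRE LacZ reporter stimulated by forskolin 10 µM; beta-galactosidase reporter signal reflecting CREB driven transcription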
[6] = molecular target: Streptavidin (Streptomyces avidinii) (UniProt P22629); test: compounds binding control protein streptavidin – biophysical, small-molecule microarray, 635/667 nm fluorescence, artefact control for SMM compound annotation, primary screen (AID 1147); conditions: higher = more signal;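 also: signal reflects streptavidin binding to arrayed compounds as a control protein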
Chain of Streptavidin (Streptomyces avidinii) (P22629 whole entry, looked up): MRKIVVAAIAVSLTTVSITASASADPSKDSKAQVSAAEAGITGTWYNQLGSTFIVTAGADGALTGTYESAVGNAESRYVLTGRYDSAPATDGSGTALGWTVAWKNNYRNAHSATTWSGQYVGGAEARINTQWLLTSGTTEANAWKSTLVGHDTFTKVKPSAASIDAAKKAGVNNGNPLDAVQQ

[7] = probe aInhba binding on compound microarray – biochemical, small-molecule microarray, 635/667 nm fluorescence, primary screen (AID 1148); conditions: higher = more signal;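 also: score merges 667nm spot fluorescence with signal-to-noise for antibody binding to printed compounds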
Torsin-1A (Homo sapiens) [8] = molecular target: Torsin-1A (Homo sapiens) (UniProt O14656); test: TOR1A wild-type binding on microarray – cell lysate, small-molecule microarray, lysate, 635/667 nm, primary screen (AID 1149); conditions: COS7 hTOR1A-WT lysate, 635 nm fluorescence, higher = more signal
Chain of Torsin-1A (Homo sapiens) (O14656 whole entry, looked up): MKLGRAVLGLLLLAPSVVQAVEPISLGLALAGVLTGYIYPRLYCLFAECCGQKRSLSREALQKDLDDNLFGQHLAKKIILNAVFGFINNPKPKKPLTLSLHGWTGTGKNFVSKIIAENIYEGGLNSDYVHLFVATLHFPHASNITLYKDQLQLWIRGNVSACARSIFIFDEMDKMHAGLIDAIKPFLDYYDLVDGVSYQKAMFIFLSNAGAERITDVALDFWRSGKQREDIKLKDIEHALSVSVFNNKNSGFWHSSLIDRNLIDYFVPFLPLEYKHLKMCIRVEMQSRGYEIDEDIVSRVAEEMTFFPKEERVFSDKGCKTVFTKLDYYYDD

Torsin-1A (Homo sapiens) [9] = molecular target: Torsin-1A (Homo sapiens) (UniProt O14656); test: torsin A mutant lysate binding on microarrays – cell lysate, small-molecule microarray, COS7 lysate, 635/667 nm fluorescence, primary screen (AID 1150); conditions: COS7 hTOR1A mutant lysate, 635 nm fluorescence, higher = more signal;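 also: score pools 667 nm emission and signal to noise measuring lysate protein binding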
[10] = tested on: Sonic hedgehog protein (Shh); test: Sonic hedgehog microarray binding compounds – biochemical, small-molecule microarray, 635/667 nm fluorescence, primary screen (AID 1151); conditions: 635 nm fluorescence, higher = more signal;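 also: Shh protein binding to compounds spotted on small-molecule microarray slides; score combines spot fluorescence intensity with signal-to-noise across triplicate slides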

| Structure (SMILES) | composite z-score [1] | z-score [2] | z-score [3] | z-score [4] | z-score [5] | composite z-score [6] | composite z-score [7] | composite z-score (Torsin-1A (Homo sapiens) [8]) | composite z-score (Torsin-1A (Homo sapiens) [9]) | composite z-score [10] |
| --- | --- | --- | --- | --- | --- | --- | --- | --- | --- | --- |
| COC(=O)[C@@]1(Cc2ccccc2)[C@H]2c3cc(C(=O)N(C)C)n(Cc4c(-c5ccccc5)noc4C)c3C[C@H]2CN1C(=O)c1ccccc1 | 0.235 | -2.2 (inactive) | -0.0247 (inactive) | 0.201 (inactive) | -0.732 (inactive) | 1.47 | 0.308 | 0.301 | 0.584 | -0.141 |
| C=C(COC)C(=O)CC[C@H](OC(C)=O)c1cccc(OCCO)c1 | 0.145 | -3.15 (inactive) | 0.198 (inactive) | 0.942 (inactive) | 0.203 (inactive) | -1.1 | -0.142 | 0.315 | 0.142 | 0.9 |
| COC(=O)[C@@]1(Cc2ccccc2)[C@H]2c3cc(C(=O)N(C)C)n(Cc4cc(C)n(C)n4)c3C[C@H]2CN1C(=O)c1ccccc1 | 0.0704 | -1.31 (inactive) | 0.381 (inactive) | 2.3 (inactive) | 1.92 (inactive) | 1.63 | 0.606 | 1.31 | 1.99 | 0.278 |
| Cc1c(NC(=O)CC#N)c(=O)n(-c2ccccc2)n1C | 0.0101 | -2.39 (inactive) | -0.739 (inactive) | -0.671 (inactive) | -0.832 (inactive) | -0.347 | -0.179 | 0.362 | -0.0384 | 0.642 |
| COC(=O)c1ccc(OC)c(/C=C\CC(OC(C)=O)c2ccccc2)c1 (stereo not given) | -0.136 | -1.38 (inactive) | 0.623 (inactive) | 0.479 (inactive) | -0.0792 (inactive) | 3.16 | -0.179 | -0.0525 | -0.165 | 0.539 |
| COCCOC(=O)N1C(=O)[C@@]2(c3cc(C#CCCO)ccc31)[C@H](c1ccc(O)cc1)N1[C@H](c3ccccc3)[C@H](c3ccccc3)OC(=O)[C@H]1[C@@H]2C(N)=O | 0.453 | -0.209 (inactive) | 0.393 (inactive) | 0.48 (inactive) | 0.73 (inactive) | -0.656 | 0.0388 | 0.553 | 0.883 | 0.493 |
| O=C1C2C=CC(C(O)c3ccc(B(O)O)cc3)N(Nc3ccccc3)C2C(=O)N1c1ccccc1 (stereo not given) | -0.0341 | -2.7 (inactive) | -1.06 (inactive) | 0.24 (inactive) | 1.11 (inactive) | 0.471 | -0.0797 | -0.138 | -0.724 | -0.661 |
| [N-]=[N+]=NCc1ccccc1[C@@H]1OC(c2ccc(OCCCO)cc2)=N[C@]1(Cc1ccccc1N=[N+]=[N-])C(=O)NCc1ccccc1 | 0.378 | -3 (inactive) | -0.433 (inactive) | -0.193 (inactive) | -1.02 (inactive) | 0.942 | -0.0006 | 0.819 | 0.191 | 1.51 |
| COCCCNC(=O)[C@@]1(C)c2ccccc2C(=O)N(Cc2cc(C(F)(F)F)cc(C(F)(F)F)c2)[C@H]1c1ccc(CO)cc1 | -0.676 | -2.82 (inactive) | -0.417 (inactive) | 0.468 (inactive) | 0.243 (inactive) | -0.673 | -0.0675 | -1.37 | -1.27 | -0.207 |
| CC(C)N1C(=O)[C@@]2(c3ccc([N+](=O)[O-])cc3)CC(=O)N(CC34CC5CC(CC(C5)C3)C4)[C@@H]2c2ccc(CO)cc21 | -0.61 | -0.36 (inactive) | -0.292 (inactive) | 0.452 (inactive) | -0.41 (inactive) | -0.842 | 0.195 | -1.81 | -0.858 | 0.453 |
| C=CC[C@@]1(C(=O)N2CCOCC2)N=C(c2ccc(OCCCO)cc2)O[C@@H]1c1ccccc1N=[N+]=[N-] | 0.331 | -4.09 (inactive) | -0.726 (inactive) | -0.333 (inactive) | -1.34 (inactive) | 1.73 | 0.2 | 0.41 | 0.386 | 0.0055 |
| O=C(CS)NCCCCCCNC(=O)[C@@H]1C[C@@H]2C(=O)N3CCC[C@H]3C(=O)N2[C@@H]1c1ccc(O)cc1 | 0.133 | 0.589 (inactive) | 0.178 (inactive) | -0.39 (inactive) | -0.972 (inactive) | -0.974 | -0.129 | 0.971 | 1.1 | 0.881 |
| COC(=O)C1=CC(CCCO)=CC(C2CC2)N(Cc2sc3ccccc3c2Cl)C=C1C(=O)OC (stereo not given) | 0.351 | -3.83 (inactive) | 0.989 (inactive) | -0.464 (inactive) | 0.106 (inactive) | 2.17 | 0.19 | 0.688 | 0.806 | -0.112 |
| C=CCC(OC(C)=O)[C@@H]1[C@@H](N(Cc2cc3ccccc3o2)C(=O)c2ccc(C)cc2)c2cc(OCCCO)ccc2N1C(=O)c1ccc2ccccc2c1 (stereo not given in full) | 0.132 | 0.0491 (inactive) | -0.571 (inactive) | 3.93 (inactive) | 0.697 (inactive) | 0.0282 | -0.0963 | -0.353 | -0.0172 | 0.218 |
| CCCCC=C[C@@H](NC(=O)c1cccs1)c1ccccc1 | 0.0001 | -2.49 (inactive) | 0.15 (inactive) | -0.951 (inactive) | -0.548 (inactive) | 0.801 | 0.261 | 0.0798 | 0.454 | -0.216 |
| COCCOC(=O)N1C(=O)[C@@]2(c3cc(C#CCNC(N)=O)ccc31)[C@H](c1ccc(O)cc1)N1[C@H](c3ccccc3)[C@H](c3ccccc3)OC(=O)[C@H]1[C@@H]2C(=O)NC[C@H](O)c1ccccc1 | 0.545 | 0.123 (inactive) | 0.00448 (inactive) | -0.606 (inactive) | -0.197 (inactive) | -0.0027 | 0.415 | 0.76 | 0.353 | 1.75 |
| O=C1c2ccccc2[C@@]2(Cc3ccccc3N(Cc3ccccc3)C2=O)[C@H](c2ccc(CO)cc2)N1C1CCCCC1 | 0.149 | 0.608 (inactive) | 0.0703 (inactive) | 0.0924 (inactive) | 0.0935 (inactive) | -0.258 | -0.0933 | 0.177 | -0.269 | 1.08 |
| [N-]=[N+]=Nc1ccccc1[C@@H]1OC(c2ccc(OCCCO)cc2)=N[C@]1(CCS(=O)(=O)c1ccccc1)C(=O)N1CCOCC1 | 1.3 | -2.26 (inactive) | -0.199 (inactive) | 1.8 (inactive) | -1.49 (inactive) | 1.52 | 0.165 | 0.46 | 1.63 | -0.29 |
| O=c1cccc(CCc2ccccc2)o1 | -0.187 | -0.908 (inactive) | 0.624 (inactive) | 1.08 (inactive) | 1.03 (inactive) | -0.0374 | 0.0357 | -0.221 | -0.15 | 0.943 |
| [N-]=[N+]=Nc1ccccc1[C@H]1OC(c2ccc(OCCCO)cc2)=N[C@@]1(CCS(=O)(=O)c1ccccc1)C(=O)O | 0.296 | -1.06 (inactive) | 0.713 (inactive) | 1.29 (inactive) | -0.197 (inactive) | 0.433 | 0.0516 | -0.363 | 1.13 | -0.721 |
| COCCOC(=O)N1C(=O)[C@@]2(c3cc(C#CC4=CCCCC4)ccc31)[C@H](C(=O)NC[C@H](O)c1ccccc1)[C@H]1C(=O)O[C@H](c3ccccc3)[C@H](c3ccccc3)N1[C@@H]2c1ccc(O)cc1 | 0.236 | -3.91 (inactive) | 1.19 (inactive) | 0.208 (inactive) | -1.04 (inactive) | 1 | 0.221 | 0.838 | 0.652 | 1.34 |
| COC(=O)[C@@]1(Cc2ccc(OC)cc2)[C@H]2c3cc(C(=O)N4CCCC4)n(Cc4cc(F)cc5c4OCOC5)c3C[C@H]2CN1C(=O)c1ccccc1 | 0.605 | -2.5 (inactive) | 0.437 (inactive) | 2.68 (inactive) | 66.7 (active) | 0.699 | 0.423 | 0.442 | 0.996 | -0.673 |
| O=C1OCC=C[C@H]2OC34C=CCN(c5ccc6ccccc6c5)C(=O)[C@H]3N(CCCO)C(=O)[C@@H]4[C@@H]12 (stereo not given in full) | -0.701 | -2.14 (inactive) | 0.179 (inactive) | 0.337 (inactive) | 0.27 (inactive) | -0.835 | -0.0675 | -1.69 | -1.38 | -0.372 |
| O=C1O[C@@H](c2ccccc2)[C@@H](c2ccccc2)N2[C@@H](c3ccc(OCCO)cc3)[C@]3(C(=O)Nc4ccccc43)[C@@H](C(=O)Nc3nc4ccccc4s3)[C@H]12 | 0.441 | -3.3 (inactive) | -1.78 (inactive) | 0.362 (inactive) | -0.278 (inactive) | 1.17 | 0.289 | 1.05 | 1.11 | 1.75 |
| [N-]=[N+]=NCc1ccccc1C[C@]1(C(=O)NCCN2CCOCC2)N=C(c2ccc(OCCCO)cc2)O[C@H]1c1ccccc1N=[N+]=[N-] | 0.152 | -3.01 (inactive) | -0.446 (inactive) | 1.65 (inactive) | -0.891 (inactive) | 1.05 | 0.279 | 0.304 | 0.283 | -0.0478 |
| CC(C)Cc1ccc(CN2CC[C@@H](NS(=O)(=O)c3ccccc3)C2)cc1 | -0.353 | -5.08 (inactive) | -0.721 (inactive) | 0.224 (inactive) | -0.138 (inactive) | -0.369 | -0.188 | -0.957 | -0.274 | 1.45 |
| CC(c1ccccc1)C(O)C1C=CC2C(=O)NC(=O)C2N1Nc1ccccn1 (stereo not given) | 0.211 | 1.25 (inactive) | -1.1 (inactive) | -0.329 (inactive) | -1.03 (inactive) | 0.0932 | 0.0906 | 0.763 | 0.197 | 0.341 |
| C=CC[C@@]1(C(=O)O)N=C(c2ccc(OCCCO)cc2)O[C@@H]1c1ccccc1N=[N+]=[N-] | 0.0886 | -1.41 (inactive) | 0.651 (inactive) | 0.367 (inactive) | -0.432 (inactive) | 1.11 | 0.0697 | -0.115 | 0.251 | -0.203 |
